Laboratory results published in PubChem BioAssay (Tox21).
Several values for one entry are separate records, joined by “and”; a condition that tells them apart may be missing. Equal values may be shown once. Inconclusive results are not listed. Where a structure was tested more than once in an assay, its records may differ in their call. Activity calls are given as the source filed them. Unless noted, the call rests on the fitted dose curve; in most records, active means well fitted curve in the direction sought with a large enough effect in the repeat runs; inconclusive means weak or mixed curves; inactive means no such curve, though single readings can be large; an effect the other way counts as inactive or inconclusive.

Key:
[1] = qHTS assay to identify small molecule agonists of the constitutive androstane receptor (CAR) signaling pathway - cell viability counter screen (AID 1224836); further: nearly all actives have a fitted effect of over 45% in size
In short: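 Cell viability multiplexed with the CAR agonist screen: CellTiter-Fluor fluorescence after 23 hr at 37 C. HepG2-CYP2B6-hCAR cells got compounds at 15 concentrations with PK11195 at 0.75 uM final.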

[2] = qHTS assay to identify small molecule antagonists of the constitutive androstane receptor (CAR) signaling pathway - cell viability counter screen (AID 1224837); further: nearly all actives have a fitted effect of over 45% in size
In short: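 HepG2 cells stably carrying hCAR and CYP2B6-2.2kb reporter, stimulated with 50 nM CITCO and compounds at 15 concentrations for 23 h at 37 C. Viability measured by CellTiter-Fluor fluorescence.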

[3] = qHTS assay to identify small molecule antagonists of the estrogen related receptor signaling pathway with the pleiotropic PPARgamma coactivator (PGC) from Tox21 10K library - cell viability counter screen (AID 1224840; active means well fitted cell-killing curve with a large enough effect in the repeat runs, not every such curve was filed as active; further: nearly all actives have a fitted effect of over 40% in size; further: potency means the concentration at half of the fitted maximal effect)
In short: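 PGC/ERR cells (2,000/well) plated 6 h, then compound-treated for 17.5 h at 37 C. Viability measured by CellTiter-Fluor fluorescence after 30 min at 37 C, multiplexed with the pathway assay.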

[4] = target: Thyrotropin receptor (Homo sapiens) (UniProt P16473); test: qHTS assay to identify small molecule agonists of the thyroid stimulating hormone receptor (TSHR) signaling pathway (AID 1224843; calls by dose curve; further: nearly all actives have a fitted effect of over 45% in size)
In short: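 Steps: seed 800 TSHR-HEK293 cells per well; add test compound and hold 30 min at ambient temperature; dispense cAMP-d2 then anti-cAMP cryptate; incubate 1 h at ambient; measure fluorescence intensity.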

[5] = qHTS assay to identify small molecule agonists of the hypoxia (HIF-1) signaling pathway - cell viability counter screen (AID 1224844; calls by dose curve; further: nearly all actives have a fitted effect of over 50% in size; further: potency means the concentration at half of the fitted maximal effect)
In short: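 HRE-bla ME-180 cells, 2,000/well in 0.5% dialyzed FBS medium, treated 17 h at 37C with compounds. Viability read in the same wells as the bla reporter, by CellTiter-Glo luminescence after 30 min at room temperature.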

[6] = qHTS assay to identify small molecule agonists of H2AX (AID 1224845; active means well fitted activation curve with a large enough effect in the signal ratio in the repeat runs, not every such curve was filed as active; the % refers to the signal ratio)
In short: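 Wild-type CHO-K1 cells, plated overnight, exposed 3hr at 37C to 15 concentrations (0.76% DMSO final). Lysed, then HTRF anti-pH2AX (S139) cryptate and anti-H2AX-d2 antibodies, 24 hr room temperature; 665/620 nm emission read.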

[7] = qHTS assay to identify small molecule agonists of the hypoxia (HIF-1) signaling pathway (AID 1224846; active means well fitted activation curve with a large enough effect in the signal ratio in the repeat runs, not every such curve was filed as active; the % refers to the signal ratio)
In short: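 HRE-bla ME-180 beta-lactamase reporter cells in medium with 0.5% dialyzed FBS, pre-incubated 5 h then exposed to compounds 17 h at 37C, 5% CO2; reporter induction read with CCF4-AM FRET substrate.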

[8] = qHTS RealTime-Glo MT Cell Viability Assay in HepG2 cells - 24 hour (AID 1224867); further: nearly all actives have a fitted effect of over 50% in size; further: potency means the concentration at half of the fitted maximal effect
In short: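 HepG2 cells were seeded at 600 cells/well together with NanoLuc luciferase and a cell-permeant prosubstrate, preincubated 5 h at 37 C/5% CO2, then pin-dosed with compounds in DMSO. Nonlytic luminescence from viable cells was read at each time point.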

[9] = A CellTox Green Cytotoxicity Assay to monitor cytotoxicity in HEK293 cells - 0 hour (AID 1224869); further: nearly all actives have a fitted effect of over 50% in size
In short: (§1)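 HEK293 cells, 600/well, were preincubated 5 hours and then exposed to compounds at 37 C for up to 40 hours. A cell-impermeant cyanine dye staining dead-cell DNA was read by fluorescence at 0, 8, 16, 24, 32 and 40 h time points.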

[10] = qHTS RealTime-Glo MT Cell Viability Assay in HepG2 cells - 40 hour (AID 1224870); further: nearly all actives have a fitted effect of over 50% in size; further: potency means the concentration at half of the fitted maximal effect
In short: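 HepG2 cells (600/well) mixed with RealTime-Glo MT reagent, settled 5 h at 37 C/5% CO2 before compound addition. Nonlytic NanoLuc luminescence from viable-cell prosubstrate reduction read repeatedly during 40 h treatment at 37 C.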

[11] = A CellTox Green Cytotoxicity Assay to monitor cytotoxicity in HEK293 cells - 40 hour (AID 1224871); further: nearly all actives have a fitted effect of over 45% in size; further: potency means the concentration at half of the fitted maximal effect
In short: as §1

[12] = target: Nuclear receptor subfamily 1 group I member 3 (Homo sapiens) (UniProt Q14994); test: qHTS assay to identify small molecule antagonists of the constitutive androstane receptor (CAR) signaling pathway (AID 1224838); further: nearly all actives have a fitted effect of over 40% in size
In short: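 HepG2 cells stably carrying hCAR and a CYP2B6-2.2kb luciferase reporter, seeded 4 hrs before compound (15 concentrations). Stimulated with 50 nM CITCO for 24 hr at 37 C. ONE-Glo luminescence read after 30 min at room temperature.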

[13] = target: Nuclear receptor subfamily 1 group I member 3 (Homo sapiens) (UniProt Q14994); test: qHTS assay to identify small molecule agonists of the constitutive androstane receptor (CAR) signaling pathway (AID 1224839); further: nearly all actives have a fitted effect of over 15% in size; further: potency means the concentration at half of the fitted maximal effect
In short: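 Luminescent ONE-Glo read-out after 24 hr, 37 C exposure of double-stable HepG2-CYP2B6-hCAR reporter cells to a 15-point compound series, in the presence of 0.75 uM PK11195 (final).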

[14] = qHTS assay to identify small molecule antagonists of the estrogen related receptor signaling pathway with the pleiotropic PPARgamma coactivator (PGC) from Tox21 10K library (AID 1224841; call rule not given here; further: potency means the concentration at half of the fitted maximal effect)
In short: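 PGC/ERR cell line, 2,000 cells/well, pre-incubated 6 hours at 37 C, then exposed to compounds for 18 hours at 37 C; luciferase read with One-Glo luminescence after 30 min at room temperature.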

[15] = qHTS assay to identify small molecule antagonists of the estrogen related receptor (ERR) signaling pathway from Tox21 library (AID 1224848); further: nearly all actives have a fitted effect of over 50% in size; further: potency means the concentration at half of the fitted maximal effect
In short: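 Luminescent reporter read-out (ONE-Glo) from NTP's ERR cell line after 18 h treatment at 37 C with DMSO-dissolved Tox21 compounds; cells pre-plated 6 h beforehand at 2,000 per well.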

[16] = target: Luciferin 4-monooxygenase (Photinus pyralis) (UniProt P08659); test: qHTS assay to identify small molecule inhibitors of firefly luciferase (AID 1224835); further: nearly all actives have a fitted effect of over 25% in size
In short: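 Biochemical qHTS: compounds run as interplate titrations against purified firefly enzyme, with D-luciferin and ATP each at its KM concentration. Light output recorded by CCD imaging.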

[17] = qHTS assay to identify small molecule agonists of the estrogen related receptor signaling pathway with the pleiotropic PPARgamma coactivator (PGC) from Tox21 10K library (AID 1224842); further: nearly all actives have a fitted effect of over 15% in size
In short: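 PGC/ERR reporter cell line, 2,000 cells per well, incubated 6 h at 37 C before 23 nL compound in DMSO was added. After 18 h at 37 C, One-Glo luminescence read following 30 min at room temperature.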

[18] = qHTS assay to identify small molecule agonists of H2AX - cell viability counter screen (AID 1224847; calls by dose curve; further: nearly all actives have a fitted effect of over 30% in size; further: potency means the concentration at half of the fitted maximal effect)
In short: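 Counter-screen for viability: CellTiter-Glo ATP luminescence read after 3 h compound treatment (15-point titration, 0.76% DMSO final) of CHO-K1 cells at 37C, with 30 min room-temperature reagent incubation.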

[19] = qHTS assay to identify small molecule agonists of the estrogen related receptor (ERR) signaling pathway from Tox21 library (AID 1224849; calls by dose curve; further: nearly all actives have a fitted effect of over 15% in size); conditions: ERR reporter cell line, ONE-Glo luciferase, 18 h
In short: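 ERR reporter cells (NTP line) pre-incubated 6 hours at 37 C, then exposed to compounds for 18 hours at 37 C. ONE-Glo luciferase luminescence was read after 30 minutes at room temperature.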

[20] = qHTS RealTime-Glo MT Cell Viability Assay in HEK293 cells - 32 hour (AID 1224868); further: nearly all actives have a fitted effect of over 50% in size; further: potency means the concentration at half of the fitted maximal effect
In short: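 HEK293 cells were seeded at 600 cells/well together with NanoLuc luciferase and cell-permeant prosubstrate, preincubated 5 h at 37 C/5% CO2, then given compound in DMSO by pintool. Luminescence from viable-cell prosubstrate reduction was read repeatedly over 40 h.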
On the % scale 0 is the no-effect control and ±100 the full control effect.

Chain of Thyrotropin receptor (Homo sapiens) (P16473 whole entry, looked up): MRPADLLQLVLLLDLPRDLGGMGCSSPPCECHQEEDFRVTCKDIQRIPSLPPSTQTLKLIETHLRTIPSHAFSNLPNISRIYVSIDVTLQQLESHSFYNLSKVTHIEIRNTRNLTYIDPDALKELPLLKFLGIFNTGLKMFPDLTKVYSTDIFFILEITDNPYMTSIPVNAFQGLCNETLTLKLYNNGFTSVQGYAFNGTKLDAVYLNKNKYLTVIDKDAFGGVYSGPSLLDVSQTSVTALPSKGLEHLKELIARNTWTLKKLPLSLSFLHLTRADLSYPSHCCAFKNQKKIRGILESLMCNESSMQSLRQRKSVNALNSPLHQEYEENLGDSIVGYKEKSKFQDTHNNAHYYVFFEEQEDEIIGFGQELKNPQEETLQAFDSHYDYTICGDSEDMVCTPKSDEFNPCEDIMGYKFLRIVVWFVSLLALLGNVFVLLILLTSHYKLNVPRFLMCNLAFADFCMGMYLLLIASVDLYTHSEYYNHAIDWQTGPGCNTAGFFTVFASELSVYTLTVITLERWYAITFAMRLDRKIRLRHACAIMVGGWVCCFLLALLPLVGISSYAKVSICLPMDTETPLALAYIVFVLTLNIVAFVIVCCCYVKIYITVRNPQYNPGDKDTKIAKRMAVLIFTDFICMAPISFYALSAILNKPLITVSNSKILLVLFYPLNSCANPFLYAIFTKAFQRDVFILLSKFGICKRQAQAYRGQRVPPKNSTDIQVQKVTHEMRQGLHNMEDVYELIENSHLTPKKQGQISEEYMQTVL
Chain of Luciferin 4-monooxygenase (Photinus pyralis) (P08659 whole entry, looked up): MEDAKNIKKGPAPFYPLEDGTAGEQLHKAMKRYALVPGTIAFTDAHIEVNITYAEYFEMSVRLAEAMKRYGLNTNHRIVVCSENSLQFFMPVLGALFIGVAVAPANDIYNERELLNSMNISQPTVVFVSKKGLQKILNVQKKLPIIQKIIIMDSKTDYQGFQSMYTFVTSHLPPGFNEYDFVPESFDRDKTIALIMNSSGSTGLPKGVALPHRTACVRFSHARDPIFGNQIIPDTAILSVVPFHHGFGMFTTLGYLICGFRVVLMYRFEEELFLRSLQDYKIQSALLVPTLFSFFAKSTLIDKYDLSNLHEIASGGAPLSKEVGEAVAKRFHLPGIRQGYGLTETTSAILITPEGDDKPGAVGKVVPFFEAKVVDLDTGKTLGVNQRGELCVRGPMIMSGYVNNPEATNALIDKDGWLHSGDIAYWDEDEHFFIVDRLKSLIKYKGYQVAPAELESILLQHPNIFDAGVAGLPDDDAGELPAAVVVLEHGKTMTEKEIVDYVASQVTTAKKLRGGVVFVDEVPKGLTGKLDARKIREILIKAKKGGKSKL
Chain of Nuclear receptor subfamily 1 group I member 3 (Homo sapiens) (Q14994 whole entry, looked up): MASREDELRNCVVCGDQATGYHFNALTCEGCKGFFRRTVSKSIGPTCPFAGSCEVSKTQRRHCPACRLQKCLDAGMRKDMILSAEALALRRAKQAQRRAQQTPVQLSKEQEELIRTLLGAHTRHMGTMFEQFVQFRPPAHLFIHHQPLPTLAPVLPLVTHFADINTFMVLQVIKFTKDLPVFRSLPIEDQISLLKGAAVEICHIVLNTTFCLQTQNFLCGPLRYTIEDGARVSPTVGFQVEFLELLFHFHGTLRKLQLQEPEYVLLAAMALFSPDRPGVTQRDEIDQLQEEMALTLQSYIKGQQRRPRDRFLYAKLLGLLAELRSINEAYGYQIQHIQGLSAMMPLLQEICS

CCC(C)[O-].CCC(C)[O-].CCOC(=O)/C=C(/C)[O-].[Al+3]
inactive: Potency [1] | Potency [2] | Potency [3] | Potency [4] | Potency [5] | Potency [6] | Potency [7] | Potency [8] | Potency [9] | Potency [10] | Potency [11]

Cc1ccc(O)c(O)c1
inactive: Potency [1] | Potency [2] | Potency [12] | Potency [14] | Potency [7] | Potency [15] | Potency [8] | Potency [9] | Potency [10]
active: Potency [13] 47.2 µM

Cc1cc(-c2ccc(N=Nc3cc(S(=O)(=O)O)c4ccccc4c3N)c(C)c2)ccc1N=Nc1cc(S(=O)(=O)O)c2ccccc2c1N
active: Potency [14] 12.3 µM | Potency [18] 80.4 µM | Potency [15] 5.48 µM | Potency [20] 2.2 µM | Potency [11] 49.2 µM
inactive: Potency [16] | Potency [13] | Potency [3] | Potency [17] | Potency [4] | Potency [5] | Potency [6] | Potency [7] | activity change, positive = activation ([19]; at 92.4 µM (top of the series)) -50.3% | Potency [8] | Potency [9] | Potency [10]

Cc1cc(C)c(/C=C2\C(=O)Nc3ccccc32)[nH]1
inactive: Potency [1] | Potency [2] | Potency [3] | Potency [14] | Potency [17] | Potency [4] | Potency [18] | Potency [15] | activity change, positive = activation ([19]; at 42.5 µM (top of the series)) 5.59% | Potency [8] | Potency [20] | Potency [10]
active: Potency [11] 9.52 µM

Nc1ccc(Oc2ccc(Cl)cc2)cc1
active: Potency [20] 21.4 µM
inactive: Potency [1] | Potency [2] | Potency [12] | Potency [3] | Potency [14] | Potency [17] | Potency [4] | Potency [5] | Potency [7] | activity change, positive = activation ([19]; at 92.4 µM (top of the series)) -19.3% | Potency [8] | Potency [9] | Potency [10]

O=c1[nH]c2ccccc2n1CCCN1CCN(C(c2ccccc2)c2ccccc2)CC1
active: Potency [3] 23.7 µM | Potency [8] 23.9 µM | Potency [20] 12 µM | Potency [10] 23.9 µM
inactive: Potency [16] | Potency [13] | Potency [4] | Potency [9] | Potency [11]

CC(C)=CCC1=C(O)c2ccccc2C(=O)C1=O
active: Potency [13] 27.1 µM | Potency [14] 2.42 µM | Potency [15] 1.92 µM
inactive: Potency [12] | Potency [17] | Potency [5] | Potency [7] | activity change, positive = activation ([19]; at 92.4 µM (top of the series)) -51.5% | Potency [8] | Potency [9] | Potency [10]

CCCCCCCCCCCCCCCC[N+](C)(C)CC
active: Potency [18] 101 µM and 49.2 µM | Potency [15] 17.3 µM and 10.6 µM | Potency [8] 24.6 µM and 23.9 µM | Potency [10] 19.6 µM and 19 µM | Potency [11] 43.8 µM and 23.9 µM
inactive: Potency [16] | Potency [17] | Potency [4] | Potency [5] | Potency [6] | activity change, positive = activation ([19]; at 42.5 µM (top of the series)) -55.4% | activity change, positive = activation ([19]; at 92.4 µM (top of the series)) -72.7% | Potency [9]
30.7 µM (active) and inactive: Potency [3]

O=C1NC(=O)[C@@H]2CC=CC[C@H]12
inactive: Potency [1] | Potency [2] | Potency [12] | Potency [13] | Potency [3] | Potency [4] | Potency [6] | Potency [18] | Potency [15] | activity change, positive = activation ([19]; at 92.4 µM (top of the series)) -12.4% | Potency [8] | Potency [20] | Potency [9] | Potency [10] | Potency [11]
active: Potency [5] 19.5 µM

C/C=C/C=C/COC(=O)C(C)C
inactive: Potency [1] | Potency [12] | Potency [13] | Potency [3] | Potency [7] | Potency [9]

OC1CCC(C2CCCCC2)CC1 (centres undefined)
inactive: Potency [1] | Potency [2] | Potency [3] | Potency [14] | Potency [17] | Potency [5] | Potency [6] | Potency [7] | Potency [15] | activity change, positive = activation ([19]; at 92.4 µM (top of the series)) -1.53% | Potency [8] | Potency [9] | Potency [10]

CC(=O)[C@H]1CC[C@H]2[C@@H]3CCC4=CC(=O)CC[C@]4(C)[C@H]3CC[C@]12C
inactive: Potency [16] | Potency [2] | Potency [17] | Potency [4] | Potency [5] | activity change, positive = activation ([19]; at 92.4 µM (top of the series)) -73.5% and -66.4% | Potency [9] | Potency [10]
active: Potency [14] 27.1 µM and 13.7 µM | Potency [18] 100 µM and 101 µM | Potency [15] 13.6 µM and 15.4 µM | Potency [20] 13.7 µM and 17.4 µM | Potency [11] 24.4 µM and 34.7 µM

Oc1cc(Cl)cc(Cl)c1Cl
active: Potency [18] 51.7 µM
inactive: Potency [1] | Potency [2] | Potency [12] | Potency [13] | Potency [4] | Potency [5] | Potency [6] | Potency [7] | Potency [8] | Potency [9] | Potency [10]
